Activity calls are given as the source filed them.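 How the source made its calls, unless noted: active means inhibition above 20% together with a positive visual image hit; inconclusive means visual image hit but inhibition not above 20%; inactive means no visual image hit.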
Assay: inhibitors of TNFa-induced NFkB p65 translocation, primary screen, imaging, HUVEC, MLSMR starter and 10KST1 sets (AID 438);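 further: compound added about 3h40 before a 20 min TNFalpha stimulation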;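 on inhibition: signal is the nuclear over cytoplasmic p65 intensity ratio per well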
Settings: HUVEC TNFa-induced p65 nuclear translocation; cell count: measured here: nuclei count (cytotoxicity indicator), at 2.08 µM; inhibition: at 2 µM, stronger effect = higher value, 0% TNFa-plus-vehicle, 100% no-TNFa wells

Structure (SMILES) | inhibition | cell count
CCOc1ccccc1-n1nnnc1SCC(=O)Nc1cc2oc3ccccc3c2cc1OC | -2.9% (inactive) | 374
COc1ccccc1C1/C(=C(/O)c2ccccc2)C(=O)C(=O)N1CC(C)C (stereo not given) | -3.3% (inactive) | 430
CCn1c(-c2cc(Br)ccc2O)n[nH]c1=S | -3.8% (inactive) | 623
Cc1cc(C(=O)Nc2sc3c(c2C#N)CCCCC3)cs1 | 6% (inactive) | 651
Cc1ccc(N2C(N)=NC(N)=NC23CCCC3)c(C)c1 | -5.9% (inactive) | 656
O=C1C2C3C=CC(C3)C2C(=O)N1Cc1ccccc1 (stereo not given) | -9.2% (inactive) | 480
CCCN(CCC)C(=O)C1CCN(c2cc(C)nc3c(-c4ccc(OC)c(OC)c4)c(C)nn23)CC1 | 6.6% (inactive) | 651
Cc1c[nH]c2cccc(OCC(O)CNC(C)(C)C)c12 (stereo not given) | -1.6% (inactive) | 324
O=C(NCCN1CCOCC1)c1ccc2c(c1)N(Cc1ccccc1F)C(=O)CS2 | 5.8% (inactive) | 591
O=C(NCc1ccc2c(c1)OCO2)c1ccc(NS(=O)(=O)c2ccc3c(c2)OCCO3)cc1 | -22.3% (inactive) | 499
CC(C)(C#N)Nn1cnnc1 | 5.3% (inactive) | 609
CC1=NC(Nc2nc(C)c3ccccc3n2)=NC(C)(C)C1 | 1.5% (inactive) | 391
O=C(CSCc1cccc(F)c1)N1CCN(c2ccccc2)CC1 | -14.3% (inactive) | 545
CC(=O)N1CCN(c2ccc(NC(=O)c3ccc(C(C)(C)C)cc3)cc2)CC1 | 7.3% (inactive) | 816
CC1(C)OC(=O)N(c2cccnc2)C1(C)O (stereo not given) | 8.1% (inactive) | 597
Cc1cc(=O)oc2cc(OCC(=O)OCC(=O)N3CCc4ccccc43)ccc12 | 4.7% (inactive) | 358
CC1CCCN(c2ccc(C(=O)NCc3cccs3)cn2)C1 (stereo not given) | -14.3% (inactive) | 632
CC(=O)c1c(OC(=O)c2ccco2)c2ccccc2n1C | 1% (inactive) | 386
Cc1cc(/C=N/n2cnnc2)c(C)n1-c1cccc(Cl)c1 | 4.7% (inactive) | 567
COc1ccc2ccccc2c1CN1CCCC(CO)C1 (stereo not given) | 3.4% (inactive) | 745

Structure (SMILES) | inhibition | cell count
CCn1c(C(Cc2ccccc2)NC(=O)COC)nc2ccccc21 (stereo not given) | 13.9% (inactive) | 471
CC(C)OC(=O)C1C2C=CC3(CN(Cc4cccs4)C(=O)C13)O2 (stereo not given) | 5% (inactive) | 469
Cc1[nH]c(=O)[nH]c(=O)c1S(=O)(=O)N1CCCC(C(=O)NCc2ccco2)C1 (stereo not given) | -2.8% (inactive) | 377
COc1ccc(OC)c(C2CC(=O)NC(SC)=C2C#N)c1 (stereo not given) | -9.6% (inactive) | 662
COc1ccc(S(=O)(=O)NCc2ccc3c(c2)OCO3)cc1C(=O)O | -4.7% (inactive) | 379
CC(=O)Nc1ccccc1OCc1nnc(-c2cccs2)o1 | 4.8% (inactive) | 392
CCn1nnnc1SCC(=O)N1CCOCC1 | 11.3% (inactive) | 707
NC(=O)c1c(NC(=O)Cc2cccs2)sc2c1CCC2 | -17.1% (inactive) | 537
COC(=O)C(C#N)C(=C1C(=O)CC(C)(C)CC1=O)c1ccc(O)cc1 (stereo not given) | 1.2% (inactive) | 315
CCCCn1nnnc1NCc1cccs1 | 2.9% (inactive) | 412
CCOC(=O)N1CCC(n2c(SCC(=O)NCc3ccco3)nc3ccsc3c2=O)CC1 | 3.4% (inactive) | 729
CCC(=O)N1CCN(c2nc(-c3ccccc3)c3c(c2C#N)CCCC3)CC1 | 6.3% (inactive) | 501
c1nc(NCC2(N3CCOCC3)CCCCC2)c2ccsc2n1 | 17.8% (inactive) | 303
CC(C)(C)NC(=O)Cn1nnnc1-c1nonc1N | 9.2% (inactive) | 433
Nc1scc(-c2ccncc2)c1Cl | -0.2% (inactive) | 349
COc1cccc(-n2c(CNc3ccc(F)cc3)nnc2SCC(N)=O)c1 | 1.9% (inactive) | 475
COc1ccc(CCNc2oc(-c3ccccc3OC)nc2C#N)cc1 | -4.3% (inactive) | 216
CC1(C)CN=C(N2CCN(c3ncnc4sc5c(c34)CCCC5)CC2)S1 | 4.1% (inactive) | 395
CC(CN1CCCCC1)OC(=O)c1ccc2c(c1)OCO2 (stereo not given) | 4.9% (inactive) | 639
CC(C)CCN(C)C1CCN(S(=O)(=O)c2ccc(F)cc2)CC1 | 0.8% (inactive) | 638

Assay: inhibitors of mutant huntingtin aggregation, primary screen, imaging, exon1htt(103Q)mCFP cells, high-content imaging (AID 483;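 active means visual image review flags a hit and inhibition of aggregation exceeds 20%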;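 further: compound exposure lasted 3 days before fixation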;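 on nuclei count: percent of the per-plate median nuclei count of sample wells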)
Settings: exon1htt(103Q)mCFP cell line, aggregate imaging, at 2 µM; inhibition of aggregation: stronger effect = higher value; nuclei count: measured here: cell count, toxicity

Structure (SMILES) | inhibition of aggregation | nuclei count [%]
CCOc1ccccc1-n1nnnc1SCC(=O)Nc1cc2oc3ccccc3c2cc1OC | 4.8% (inactive) | 99.1
COc1ccccc1C1/C(=C(/O)c2ccccc2)C(=O)C(=O)N1CC(C)C (stereo not given) | -2% (inactive) | 112
CCn1c(-c2cc(Br)ccc2O)n[nH]c1=S | -0.9% (inactive) | 112
Cc1cc(C(=O)Nc2sc3c(c2C#N)CCCCC3)cs1 | -8.1% (inactive) | 107
Cc1ccc(N2C(N)=NC(N)=NC23CCCC3)c(C)c1 | -11.1% (inactive) | 106
O=C1C2C3C=CC(C3)C2C(=O)N1Cc1ccccc1 (stereo not given) | -2.3% (inactive) | 102
CCCN(CCC)C(=O)C1CCN(c2cc(C)nc3c(-c4ccc(OC)c(OC)c4)c(C)nn23)CC1 | -2.4% (inactive) | 91.7
Cc1c[nH]c2cccc(OCC(O)CNC(C)(C)C)c12 (stereo not given) | 15.3% (inactive) | 95.2
O=C(NCCN1CCOCC1)c1ccc2c(c1)N(Cc1ccccc1F)C(=O)CS2 | 6% (inactive) | 67.6
O=C(NCc1ccc2c(c1)OCO2)c1ccc(NS(=O)(=O)c2ccc3c(c2)OCCO3)cc1 | 20.4% (inactive) | 104
CC(C)(C#N)Nn1cnnc1 | 13.2% (inactive) | 109
CC1=NC(Nc2nc(C)c3ccccc3n2)=NC(C)(C)C1 | -1.8% (inactive) | 94
O=C(CSCc1cccc(F)c1)N1CCN(c2ccccc2)CC1 | 33.7% (inactive) | 68.7
CC(=O)N1CCN(c2ccc(NC(=O)c3ccc(C(C)(C)C)cc3)cc2)CC1 | -7.5% (inactive) | 97.8
CC1(C)OC(=O)N(c2cccnc2)C1(C)O (stereo not given) | -2.8% (inactive) | 101
Cc1cc(=O)oc2cc(OCC(=O)OCC(=O)N3CCc4ccccc43)ccc12 | -5% (inactive) | 88.9
CC1CCCN(c2ccc(C(=O)NCc3cccs3)cn2)C1 (stereo not given) | -22.9% (inactive) | 112
CC(=O)c1c(OC(=O)c2ccco2)c2ccccc2n1C | 15.7% (inactive) | 72.8
Cc1cc(/C=N/n2cnnc2)c(C)n1-c1cccc(Cl)c1 | 31% (inactive) | 32.1
COc1ccc2ccccc2c1CN1CCCC(CO)C1 (stereo not given) | 4.4% (inactive) | 110

Structure (SMILES) | inhibition of aggregation | nuclei count [%]
CCn1c(C(Cc2ccccc2)NC(=O)COC)nc2ccccc21 (stereo not given) | 5.5% (inactive) | 124
CC(C)OC(=O)C1C2C=CC3(CN(Cc4cccs4)C(=O)C13)O2 (stereo not given) | 0.9% (inactive) | 83.9
Cc1[nH]c(=O)[nH]c(=O)c1S(=O)(=O)N1CCCC(C(=O)NCc2ccco2)C1 (stereo not given) | -4.9% (inactive) | 104
COc1ccc(OC)c(C2CC(=O)NC(SC)=C2C#N)c1 (stereo not given) | -13.5% (inactive) | 114
COc1ccc(S(=O)(=O)NCc2ccc3c(c2)OCO3)cc1C(=O)O | -1.8% (inactive) | 120
CC(=O)Nc1ccccc1OCc1nnc(-c2cccs2)o1 | -8.8% (inactive) | 92.5
CCn1nnnc1SCC(=O)N1CCOCC1 | -2% (inactive) | 122
NC(=O)c1c(NC(=O)Cc2cccs2)sc2c1CCC2 | 12.6% (inactive) | 109
COC(=O)C(C#N)C(=C1C(=O)CC(C)(C)CC1=O)c1ccc(O)cc1 (stereo not given) | 12% (inactive) | 92.7
CCCCn1nnnc1NCc1cccs1 | 0.4% (inactive) | 105
CCOC(=O)N1CCC(n2c(SCC(=O)NCc3ccco3)nc3ccsc3c2=O)CC1 | 2.8% (inactive) | 97.8
CCC(=O)N1CCN(c2nc(-c3ccccc3)c3c(c2C#N)CCCC3)CC1 | 0.7% (inactive) | 98.3
c1nc(NCC2(N3CCOCC3)CCCCC2)c2ccsc2n1 | -2.2% (inactive) | 93
CC(C)(C)NC(=O)Cn1nnnc1-c1nonc1N | -5.9% (inactive) | 120
Nc1scc(-c2ccncc2)c1Cl | 23% (inactive) | 94.4
COc1cccc(-n2c(CNc3ccc(F)cc3)nnc2SCC(N)=O)c1 | -17% (inactive) | 113
COc1ccc(CCNc2oc(-c3ccccc3OC)nc2C#N)cc1 | 4% (inactive) | 86.1
CC1(C)CN=C(N2CCN(c3ncnc4sc5c(c34)CCCC5)CC2)S1 | -0.4% (inactive) | 80.5
CC(CN1CCCCC1)OC(=O)c1ccc2c(c1)OCO2 (stereo not given) | 27.4% (inactive) | 70.8
CC(C)CCN(C)C1CCN(S(=O)(=O)c2ccc(F)cc2)CC1 | -2.4% (inactive) | 82.9
